Experimental data taken from PubChem BioAssay (NCI).
The panel holds about 83,000 compounds, 20% with a hit somewhere; the sample as a whole holds those more often.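 For each line, cells grew in 96-well plates with the test compound present at a single concentration for 48 hours.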 Values without a mark were called inactive. Activity calls are given as the source filed them. How the source made its calls: active means growth percent below 10; inactive means the rest.

How the values were obtained:
Assay in all cases: NCI-60 one-dose screen, 48 h (100 = growth as untreated, 0 = no growth, -100 = all killed)
Conditions in all cases: 10 µM unless noted
NCI-H23 lung = system: NCI-H23 lung
NCI-H226 lung = system: NCI-H226 lung
NCI-H322M lung = system: NCI-H322M lung
HOP-62 NSCLC = system: HOP-62 NSCLC
NCI-H460 lung = system: NCI-H460 lung
HOP-92 NSCLC = system: HOP-92 NSCLC
NCI-H522 lung = system: NCI-H522 lung
A549/ATCC NSCLC = system: A549/ATCC NSCLC
786-0 renal = system: 786-0 renal
COLO 205 colon = system: COLO 205 colon

SMILES	growth (NCI-H23 lung)	growth (NCI-H226 lung)	growth (NCI-H322M lung)	growth (HOP-62 NSCLC)	growth (NCI-H460 lung)	growth (HOP-92 NSCLC)	growth (NCI-H522 lung)	growth (A549/ATCC NSCLC)	growth (786-0 renal)	growth (COLO 205 colon)
COc1ccc(C(=O)c2sc3nc4c(cc3c2N)N2CCC4CC2)cc1OC	92.5%	65.2%	107%	72.9%	103%	6.56% (active)	82.4%	94.8%	90.9%	97.1%
COC(=O)[C@@H](C)C[C@H](Cc1ccccc1)NC(=O)c1csc([C@@H](C[C@H](C(C)C)N(C)C(=O)[C@@H](NC(=O)[C@H]2CCCN2C)C2CC2)OC(C)=O)n1	23.5%	24.1%	50.9%	12.2%	3.65% (active)	-6.22% (active)	-9.59% (active)	13.2%	15.6%	-63.1% (active)
COc1cc(C=Nc2cc(Cl)cc(Cl)c2)ccc1N(CCCl)CCCl	80.1%	76.4%	92.8%	95.7%	13.7%	77.3%	-84.3% (active)	91.9%	107%	76.9%
[Cl][Hg][n]1c(-c2ccco2)nc2ccccc21	99%	97.5%	98.8%	115%	96.4%	116%	85.7%	100%	107%	121%
CC1=C(CCCNS(C)(=O)=O)C2=C(C)C3(CC3)[C@@](C)(O)C(=O)C2=C1	-35.1% (active)	-44% (active)	-3.8% (active)	-20.5% (active)	1% (active)	-25.7% (active)	6.89% (active)	2.7% (active)	-17.6% (active)	-61% (active)
N#CC1(c2ccccc2)CCN(Cc2ccccc2)CC1	98.9%	101%	144%	106%	104%	51.8%	92.6%	99.5%	101%	105%
COc1cc(/C=C/[N+](=O)[O-])c([N+](=O)[O-])cc1OC	79.6%	16.1%	110%	81.1%	76.1%	94.2%	-89.9% (active)	78%	-30.7% (active)	-52.7% (active)
CCCCCCCCCCCCCCCCCC1OC[C@H](COC(=O)O[C@@H](C(=O)O[C@H]2C[C@@]3(O)[C@@H](OC(=O)c4ccccc4)[C@@H]4[C@]5(OC(C)=O)CO[C@@H]5C[C@H](O)[C@@]4(C)C(=O)[C@H](OC(C)=O)C(=C2C)C3(C)C)[C@@H](NC(=O)c2ccccc2)c2ccccc2)O1 (stereo not given in full)	42.7%	94.3%	47.4%	66.3%	20.9%	75%	60.2%	43.9%	91.2%	13.3%
Fc1ccc2c(c1)c(-c1nc(-c3c[nH]c4ncccc34)cs1)cn2CCCCN1CCCCC1	-75.9% (active)	-7.3% (active)	-47.9% (active)	-89.5% (active)	-80% (active)	-52.8% (active)	-87.2% (active)	-87.7% (active)	-93.7% (active)	-89.6% (active)
N#C[S-].[Au+].c1ccc(CN2[CH-]N(Cc3ccccc3)C(c3ccccc3)=C2c2ccccc2)cc1	8.69% (active)	24.4%	30.3%	16%	4.03% (active)	-25% (active)	-30.9% (active)	12.8%	7% (active)	-76.9% (active)
CC(=O)O[C@H](C[C@H](C(C)C)N(C)C(=O)[C@@H](NC(=O)[C@H]1CCCCN1C)C(C)C)c1nc(C(=O)N[C@@H](Cc2ccccc2)C[C@H](C)C(=O)O)c(CCOCc2ccccc2)s1	24.3%	-56.8% (active)	33.5%	29.6%	5.98% (active)	5.5% (active)	-47.4% (active)	13%	7.14% (active)	-42% (active)
COc1cc([C@@H]2c3cc4c(cc3[C@H](OC(C)=O)[C@H]3COC(=O)[C@@H]23)OCO4)cc(OC)c1OC	0.572% (active)	33.2%	36.3%	10.6%	-4.08% (active)	27.2%	-34.7% (active)	10.5%	2.27% (active)	-75.8% (active)
